Inconclusive results are not listed. Values without a mark were called inactive. Calls of active or inactive are those of the source. Calls follow the shape of the dose curve; as a rule, active = well fitted inhibition curve with a large enough effect; inconclusive = small, poorly fitted or top-dose-only effect; inactive = flat fitted curve, though single readings scatter.
Assay: P-glycoprotein substrates identified in KB-8-5-11 adenocarcinoma cell line, qHTS therapeutic library screen (AID 1346987); also: nearly all actives have a fitted effect of over 65% in size
Conditions: KB-8-5-11 (P-gp overexpressing) viability, CellTiter-Glo, 72 h; series mostly up to 44.5 µM; activity change, negative = cytotoxicity: at the top concentration
Procedure, shortened: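 Luminescence from CellTiter-Glo, read 5 min after addition, quantified survival of KB-8-5-11 (P-gp-overexpressing) cells exposed to compounds for 72 h. AC50 was derived from concentration-response curves.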
% is scaled to controls: 0 for no effect and ±100 for the full control effect; potency is read from the fitted curve at half-maximal effect.

SMILES | activity change, negative = cytotoxicity | outcome | Potency
C/C=C(/C)C(=O)OC1C=C2C3C(C)C(C)C(OC(=O)C(C)C(C)O)CC3(C)CCC2(C)C2(C)CC(OC(C)=O)C3C(C)(C)C(O)C(=O)CC3(C)C12 (configuration not stated) | 6.59% [at 17.3 µM] | – | –
Cc1cnn(-c2ccccc2)c1NC(=O)COCc1ccccc1 | -13.2% | – | –
O=C(NC[C@H]1CN(c2ccc(N3CCOCC3=O)cc2)C(=O)O1)c1ccc(Cl)s1 | – | inactive | –
COc1c(C)cnc(Cn2cc(C#CCC(C)(C)O)c3c(Cl)nc(N)nc32)c1C | – | – | 0.0326 µM (active)
O=c1[nH]cnc2[nH]cc(CN3CCCCC3)c12 | 2.73% | – | –
Cc1ccc(C(C)C)c(O[C@@H]2O[C@H](CO)[C@@H](O)[C@H](O)[C@H]2O)c1 | -4.04% | – | –
COC1CCN(c2cccc(-c3cc(NC(C)=O)nc(-n4nc(C)cc4C)n3)n2)CC1 | – | – | 20.6 µM (active)
